Assay results as given in PMC8384837, “Expanding the binding specificity for RNA recognition by a PUF domain”.

Legend:
Test in all cases: yeast three-hybrid, YBZ-1, SC-Leu-His + 0.5 mM 3-AT, 4 days
Conditions in all cases: tags: N-Gal4 AD-HA kept; label: inside an RPR1-promoter hybrid RNA with tandem MS2 sites; ssRNA
PUM1 PUF domain R5-IHR = PUM1 PUF domain R5-IHR (Homo sapiens, UniProt Q14671 828-1176, C1007I;R1008H;Q1011R)
Method in brief: (§1)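 The interaction score is the logarithmic change in variant frequency from input to selection. It uses log2, with a pseudocount of 1 for absent variants, and frequencies came from PCR-amplified, Illumina-sequenced repeat regions. The libraries were Pumilio-1 PUF domains randomized at the three base-contacting residues per repeat, co-expressed with matching RNA elements in strain YBZ-1 (LexA–MS2 coat fusion, HIS3 reporter). Plating lasted four days on SC-Leu (input) or SC-Leu-His + 0.5 mM 3-AT (selection).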

PUM1 PUF domain R5-KHV = PUM1 PUF domain R5-KHV (Homo sapiens, UniProt Q14671 828-1176, C1007K;R1008H;Q1011V)
Method in brief: as §1

PUM1 PUF domain R5-KSC = PUM1 PUF domain R5-KSC (Homo sapiens, UniProt Q14671 828-1176, C1007K;R1008S;Q1011C)
Method in brief: as §1

PUM1 PUF domain R7-ERA = PUM1 PUF domain R7-ERA (Homo sapiens, UniProt Q14671 828-1176, S1079E;N1080R;E1083A)
Method in brief: as §1

PUM1 PUF domain R3-GCW = PUM1 PUF domain R3-GCW (Homo sapiens, UniProt Q14671 828-1176, C935G;R936C;Q939W)
Method in brief: as §1

PUM1 PUF domain R3-RRG = PUM1 PUF domain R3-RRG (Homo sapiens, UniProt Q14671 828-1176, C935R;Q939G)
Method in brief: as §1

PUM1 PUF domain R4-APA = PUM1 PUF domain R4-APA (Homo sapiens, UniProt Q14671 828-1176, N971A;H972P;Q975A)
Method in brief: as §1

PUM1 PUF domain R4-VGL = PUM1 PUF domain R4-VGL (Homo sapiens, UniProt Q14671 828-1176, N971V;H972G;Q975L)
Method in brief: as §1

PUM1 PUF domain R4-GRI = PUM1 PUF domain R4-GRI (Homo sapiens, UniProt Q14671 828-1176, N971G;H972R;Q975I)
Method in brief: as §1

PUM1 PUF domain R6-RWG = molecular target: T1, PUM1 PUF domain R6-RWG (Homo sapiens, UniProt Q14671 828-1176, N1043R;Y1044W;Q1047G)
T1 sequence: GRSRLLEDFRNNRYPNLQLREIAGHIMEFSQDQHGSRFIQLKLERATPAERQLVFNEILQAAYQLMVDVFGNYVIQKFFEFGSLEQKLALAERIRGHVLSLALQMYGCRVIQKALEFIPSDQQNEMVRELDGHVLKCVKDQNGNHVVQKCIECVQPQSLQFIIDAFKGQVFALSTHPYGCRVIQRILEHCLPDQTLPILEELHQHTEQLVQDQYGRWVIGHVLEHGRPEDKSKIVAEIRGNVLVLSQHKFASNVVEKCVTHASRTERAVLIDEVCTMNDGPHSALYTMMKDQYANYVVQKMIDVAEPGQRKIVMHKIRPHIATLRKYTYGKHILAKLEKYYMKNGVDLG
Method in brief: as §1

Which binding signal (PUM1 PUF domain R5-IHR) does the source give for “GGCUAGAACUAGUGGAUCCCCCGGCGCCCGGCGGCUCGAGCCCGGGUAAGUGUUAAUAGUCUGCAUGCCGCCGGGCGCCAUGCCUGCAGGUCGACUCUAGAAAACAUG” here?
Its binding signal is 3.52 log2 enrichment (interaction score).

And the binding signal (PUM1 PUF domain R5-KHV)?
Its binding signal is 2.08 log2 enrichment (interaction score).

And the binding signal (PUM1 PUF domain R5-KSC)?
The binding signal was 2.38 log2 enrichment (interaction score).

For “GGCUAGAACUAGUGGAUCCCCCGGCGCCCGGCGGCUCGAGCCCGGGUAAGUCUAAAUAGUCUGCAUGCCGCCGGGCGCCAUGCCUGCAGGUCGACUCUAGAAAACAUG”, which binding signal (PUM1 PUF domain R7-ERA) is on record?
The binding signal was 2.68 log2 enrichment (interaction score).

What does the source list for “GGCUAGAACUAGUGGAUCCCCCGGCGCCCGGCGGCUCGAGCCCGGGUAAGUGUAAUUAGUCUGCAUGCCGCCGGGCGCCAUGCCUGCAGGUCGACUCUAGAAAACAUG”?
binding signal (PUM1 PUF domain R3-GCW): 3.22 log2 enrichment (interaction score); binding signal (PUM1 PUF domain R3-RRG): 3.82 log2 enrichment (interaction score)

For “GGCUAGAACUAGUGGAUCCCCCGGCGCCCGGCGGCUCGAGCCCGGGUAAGUGUCAAUAGUCUGCAUGCCGCCGGGCGCCAUGCCUGCAGGUCGACUCUAGAAAACAUG”, which binding signal (PUM1 PUF domain R5-KSC) is on record?
Its binding signal is 5.14 log2 enrichment (interaction score).

How did the binding signal (PUM1 PUF domain R4-APA) turn out when “GGCUAGAACUAGUGGAUCCCCCGGCGCCCGGCGGCUCGAGCCCGGGUAAGUGUACAUAGUCUGCAUGCCGCCGGGCGCCAUGCCUGCAGGUCGACUCUAGAAAACAUG” was run?
Its binding signal is 1.33 log2 enrichment (interaction score).

For “GGCUAGAACUAGUGGAUCCCCCGGCGCCCGGCGGCUCGAGCCCGGGUAAGUGUAAGUAGUCUGCAUGCCGCCGGGCGCCAUGCCUGCAGGUCGACUCUAGAAAACAUG”, which binding signal (PUM1 PUF domain R3-RRG) is on record?
Its binding signal is 0.28 log2 enrichment (interaction score).

How did the binding signal (PUM1 PUF domain R4-APA) turn out when “GGCUAGAACUAGUGGAUCCCCCGGCGCCCGGCGGCUCGAGCCCGGGUAAGUGUAUAUAGUCUGCAUGCCGCCGGGCGCCAUGCCUGCAGGUCGACUCUAGAAAACAUG” was run?
Its binding signal is 2.47 log2 enrichment (interaction score).

Which results are given for “GGCUAGAACUAGUGGAUCCCCCGGCGCCCGGCGGCUCGAGCCCGGGUAAGUGUAAAUAGUCUGCAUGCCGCCGGGCGCCAUGCCUGCAGGUCGACUCUAGAAAACAUG”?
binding signal (PUM1 PUF domain R4-VGL): 3.22 log2 enrichment (interaction score); binding signal (PUM1 PUF domain R3-GCW): 1.82 log2 enrichment (interaction score); binding signal (PUM1 PUF domain R4-GRI): 3.58 log2 enrichment (interaction score); binding signal (PUM1 PUF domain R4-APA): 4.16 log2 enrichment (interaction score); binding signal (PUM1 PUF domain R6-RWG): 5.05 log2 enrichment (interaction score)

How did the binding signal (PUM1 PUF domain R6-RWG) turn out when “GGCUAGAACUAGUGGAUCCCCCGGCGCCCGGCGGCUCGAGCCCGGGUAAGUGAAAAUAGUCUGCAUGCCGCCGGGCGCCAUGCCUGCAGGUCGACUCUAGAAAACAUG” was run?
The binding signal was 3.42 log2 enrichment (interaction score).
